The record followed here is PubChem BioAssay (EPA / NIEHS).

Records with an inconclusive call do not appear. Activity calls are given as the source filed them. How the source made its calls: active means hit-call score of the fitted dose curve at least 0.9, where 1 is the maximum; inconclusive means response in the unintended direction; inactive means score below 0.9.

What is called AC50 is the midpoint of the concentration-response curve, whichever way the signal moves.

Sequence of bovine Gamma-Aminobutyric Acid Type A Receptor BDZ, alpha 1 site (GABARa1), GABRA1 (gene 780973) (P08219 whole entry, looked up): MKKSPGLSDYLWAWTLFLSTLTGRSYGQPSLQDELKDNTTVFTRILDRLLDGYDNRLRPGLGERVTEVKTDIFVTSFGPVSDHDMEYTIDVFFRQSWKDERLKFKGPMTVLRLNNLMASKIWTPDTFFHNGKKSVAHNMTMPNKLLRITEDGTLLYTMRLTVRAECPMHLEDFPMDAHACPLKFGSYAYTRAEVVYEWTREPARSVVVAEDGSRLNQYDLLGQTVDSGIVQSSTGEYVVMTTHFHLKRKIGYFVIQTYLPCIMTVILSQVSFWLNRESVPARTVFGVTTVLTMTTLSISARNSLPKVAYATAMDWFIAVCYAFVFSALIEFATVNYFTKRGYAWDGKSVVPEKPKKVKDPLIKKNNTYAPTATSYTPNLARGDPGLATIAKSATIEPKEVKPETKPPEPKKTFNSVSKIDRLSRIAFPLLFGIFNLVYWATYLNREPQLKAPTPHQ
Sequence of rat Monoamine Oxidase, MAO-B, Peripheral (MAOBP), Maob (gene 25750) (P19643 whole entry, looked up): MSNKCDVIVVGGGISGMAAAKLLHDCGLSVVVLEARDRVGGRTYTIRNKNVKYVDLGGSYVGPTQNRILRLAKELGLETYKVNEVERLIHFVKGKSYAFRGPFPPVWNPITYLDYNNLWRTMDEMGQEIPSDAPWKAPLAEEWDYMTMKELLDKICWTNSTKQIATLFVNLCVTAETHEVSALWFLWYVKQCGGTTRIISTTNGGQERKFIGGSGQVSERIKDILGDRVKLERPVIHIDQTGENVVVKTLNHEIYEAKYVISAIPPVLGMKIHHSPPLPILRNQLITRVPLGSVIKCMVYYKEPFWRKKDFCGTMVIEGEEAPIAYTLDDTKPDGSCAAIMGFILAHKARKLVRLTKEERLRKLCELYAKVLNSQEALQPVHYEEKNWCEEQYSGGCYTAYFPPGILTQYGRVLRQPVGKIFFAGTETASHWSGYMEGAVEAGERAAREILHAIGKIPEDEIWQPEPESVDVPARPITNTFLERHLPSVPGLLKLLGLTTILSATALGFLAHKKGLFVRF
Sequence of rat Corticotropin Releasing Factor Receptor (CRF), Crhr1 (gene 58959) (P35353 whole entry, looked up): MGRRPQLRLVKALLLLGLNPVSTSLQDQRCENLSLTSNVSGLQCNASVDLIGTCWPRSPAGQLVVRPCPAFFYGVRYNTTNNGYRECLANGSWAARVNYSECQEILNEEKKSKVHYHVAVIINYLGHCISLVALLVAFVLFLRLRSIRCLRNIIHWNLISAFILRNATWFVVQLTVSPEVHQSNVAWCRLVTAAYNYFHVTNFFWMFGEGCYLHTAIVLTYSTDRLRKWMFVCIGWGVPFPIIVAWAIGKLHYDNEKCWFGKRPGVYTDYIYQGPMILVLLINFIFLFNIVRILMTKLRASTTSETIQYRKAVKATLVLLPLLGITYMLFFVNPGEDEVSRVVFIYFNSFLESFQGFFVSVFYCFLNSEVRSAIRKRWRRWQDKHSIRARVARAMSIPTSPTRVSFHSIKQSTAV

One test has as its system rat Monoamine Oxidase, MAO-A, Peripheral (MAOAP), gene 29253. In words: NVS_ENZ_rMAOAP: NovaScreen (NVS) Enzymatic Assay for rat Monoamine Oxidase, MAO-A, Peripheral (MAOAP) (AID 2283237). In short, it runs like this:
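Scintillation counting tracked MAO-A activity in a cell-free rat liver mitochondrial membrane prep, read 1.17 hours after compound addition. Single-point duplicate testing at 25 uM preceded concentration-response follow-up; activity was fitted relative to DMSO.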
For the molecule `CC(C)C(=O)Nc1ccc([N+](=O)[O-])c(C(F)(F)F)c1`, the AC50 was 10.4 µM (active). For `CCn1nc(C)c2c1C(=O)NCC(c1ccc(O)cc1)=N2`, the AC50 was 5.25 µM (active).

As to `CCc1cc(SCc2sc(-c3ccc(C(F)(F)F)cc3)nc2CN2CCN(c3ccc(OC)cc3)CC2)ccc1OCC(=O)O`, the half-maximal activity concentration (AC50) was 25 µM (active).

For the molecule `O=c1ccc2ccccc2o1`, the AC50 is 6.56 µM (active).

For `Cc1cc(SC2=C(O)C[C@@](CCc3ccc(N)cc3)(C(C)C)OC2=O)c(C(C)(C)C)cc1CO`, the outcome was inactive. As to `Nc1cccc(N)c1`, the molecule was called inactive. Same read-out and setting: under `C[C@]12CC[C@@H]3c4ccc(O)cc4CC[C@H]3[C@@H]1CCC2=O` stands “inactive”.

The next test deals with rat Monoamine Oxidase, MAO-B, Central (MAOBC), Maob (gene 25750) (UniProt P19643). In words: NVS_ENZ_rMAOBC: NovaScreen (NVS) Enzymatic Assay for rat Monoamine Oxidase, MAO-B, Central (MAOBC) (AID 2283238). The gist of the method: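 Here MAO-B activity in rat brain preparations is quantified radiometrically, counts taken at 1.17 hours. Concentration-response runs reach 50 uM, with plate controls, and values are fitted as loss of signal from the DMSO baseline.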
Sequence of rat Monoamine Oxidase, MAO-B, Central (MAOBC), Maob (gene 25750) (P19643 whole entry, looked up): as the sequence (P19643 whole entry, looked up) above
In the case of `CCC(C)(C)C1CCC(O)CC1` (stereo not given), the result was inactive.

Consider `CCc1ccc(CCOc2ccc(CC3SC(=O)NC3=O)cc2)nc1` (stereo not given), for which the AC50 is 6 µM (active).

As for `Cc1oc(-c2ccccc2)nc1CCOc1ccc(C[C@H](Nc2ccccc2C(=O)c2ccccc2)C(=O)O)cc1`, the AC50 is 25 µM (active).

On to `CCOC(=O)C(C)Oc1ccc(Oc2nc3ccc(Cl)cc3o2)cc1` (stereo not given), for which the result was inactive. Still for that read-out and setting: next, `O=C(N[C@@H](Cc1ccccc1)[C@@H](O)C(=O)N1C[C@@H](O)[C@@H](O)C1)c1cc2cc(Cl)ccc2[nH]1`: “inactive”. With `CCCCCCCCOC(=O)c1cc(O)c(O)c(O)c1`, the call was inactive. Still for that read-out and setting: under `Cc1ccc(C)c(C)c1` stands “inactive”.

For the molecule `O=C(O)c1cccc(C[C@@H]2COc3ccc(OCc4nc5cc(F)ccc5s4)cc3[C@@H]2O)c1`, the concentration at half-maximal activity (AC50) is 17.8 µM (active). In the case of `C=CN1CCCC1=O`, the call was inactive. Turning to `COc1ccc([N+](=O)[O-])cc1N`, the AC50 was 25 µM (active). On the same count and under the same terms, under `COC(=O)c1ccc(C(=O)OC)cc1` stands 25 µM (active); under `Cc1c(C)c2c(c(C)c1O)CCC(C)(COc1ccc(CC3SC(=O)NC3=O)cc1)O2` (stereo not given), 25 µM (active); under `CCc1cc(SCc2sc(-c3ccc(C(F)(F)F)cc3)nc2CN2CCN(c3ccc(OC)cc3)CC2)ccc1OCC(=O)O`, 15 µM (active). For the molecule `O=c1ccc2ccccc2o1`, the AC50 is 12.5 µM (active). Regarding `CCCCCC(C)OC(=O)COc1ccc(Cl)c2cccnc12` (stereo not given), the call was inactive. Turning to `CS(=O)(=O)OCCCCOS(C)(=O)=O`, the molecule was classed as inactive. Still for that read-out and setting: next, `Cc1cccc(C)c1O`: “inactive”. As for `NC(=O)N(O)[C@@H]1COc2cc(OCc3ccccc3)ccc21`, the AC50 is 12.2 µM (active). On the same count and under the same terms, next, `CCOC(=O)[C@H](C)Oc1ccc(Oc2nc3ccc(Cl)cc3o2)cc1`: 1.57 µM (active). The same measure, in the same setting: next, `CCCCCCCCCCCC[N+](C)(C)C`: 9.12 µM (active). For the molecule `CC(O)CC(C)(C)O` (stereo not given), the result was inactive.

Another test has as its target rat Monoamine Oxidase, MAO-B, Peripheral (MAOBP), Maob (gene 25750) (UniProt P19643). In words: NVS_ENZ_rMAOBP: NovaScreen (NVS) Enzymatic Assay for rat Monoamine Oxidase, MAO-B, Peripheral (MAOBP) (AID 2283242).
Take `Cc1oc(-c2ccccc2)nc1CCOc1ccc(C[C@H](Nc2ccccc2C(=O)c2ccccc2)C(=O)O)cc1`: the outcome was inactive.

Consider `CC1=C(/C=C/C(C)=C/C=C/C(C)=C/C(=O)O)C(C)(C)CCC1`, for which the molecule was called inactive. As for `CCOC(=O)C(C)Oc1ccc(Oc2nc3ccc(Cl)cc3o2)cc1` (stereo not given), the AC50 was 29.9 µM (active).

Take `CCCCCCC(C=O)=Cc1ccccc1`: the outcome was inactive.

As to `CC(C)(O)c1ccc(CNC(=O)c2cccnc2Oc2ccc3nonc3c2)cc1`, the molecule was called inactive.

With `COC(=O)c1ccc(CNS(C)(=O)=O)cc1S(=O)(=O)NC(=O)Nc1nc(OC)cc(OC)n1`, the AC50 is 35.5 µM (active). Consider `NC(=Nc1ccccc1)Nc1ccccc1`, for which the molecule was classed as inactive.

For the molecule `O=c1[nH]sc2ccccc12`, the AC50 is 19.2 µM (active). In the case of `CCc1cc(SCc2sc(-c3ccc(C(F)(F)F)cc3)nc2CN2CCN(c3ccc(OC)cc3)CC2)ccc1OCC(=O)O`, the molecule was called inactive. For `O=c1ccc2ccccc2o1`, the AC50 is 13.5 µM (active).

Turning to `OCC(CO)(CBr)CBr`, the molecule was classed as inactive.

As to `CS(=O)(=O)OCCCCOS(C)(=O)=O`, the result was inactive. Same read-out and setting: under `O=C1NS(=O)(=O)c2ccccc21` stands “inactive”.

Regarding `CCOC(=O)[C@H](C)Oc1ccc(Oc2nc3ccc(Cl)cc3o2)cc1`, the AC50 was 15.9 µM (active).

For a further test, the system named is rat Monoamine Oxidase, MAO-A, Central (MAOAC), gene 29253. Nature of the test: NVS_ENZ_rMAOAC: NovaScreen (NVS) Enzymatic Assay for rat Monoamine Oxidase, MAO-A, Central (MAOAC) (AID 2283243).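 Further: potency refers to inhibition seen as signal drop below DMSO baseline.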 In short, it runs like this: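 Enzyme from rat brain, cell-free radiodetection format. Counts taken at 1.5 h; activity fitted against DMSO baseline, loss of signal marking inhibition. Confirmatory concentration series followed the 25 uM duplicate screen.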
`CCOC(=O)C(C)Oc1ccc(Oc2nc3ccc(Cl)cc3o2)cc1` (stereo not given): the molecule was called inactive. On to `c1ccc2c(c1)[nH]c1ccccc12`, for which the AC50 is 16.7 µM (active). Take `CCCCCCCCCCCCCCCC[N+](C)(C)Cc1ccccc1`: the molecule was classed as inactive. Consider `O=C(O)c1cccc(C[C@@H]2COc3ccc(OCc4nc5cc(F)ccc5s4)cc3[C@@H]2O)c1`, for which the half-maximal activity concentration (AC50) is 21 µM (active).

As for `C=Cc1cccc(C)c1`, the result was inactive. As to `O=C1OC2(c3ccccc31)c1cc(I)c(O)c(I)c1Oc1c2cc(I)c(O)c1I`, the concentration at half-maximal activity (AC50) was 0.828 µM (active). In the case of `CC=Cc1ccc(OC)c(OC)c1`, the concentration at half-maximal activity (AC50) is 17.2 µM (active). On the same count and under the same terms, next, `Nc1cccc(N)c1`: 4.33 µM (active).

Consider `c1ccc2c(c1)ccc1ncccc12`, for which the AC50 was 2.35 µM (active).

In the case of `CCOC(=O)[C@H](C)Oc1ccc(Oc2nc3ccc(Cl)cc3o2)cc1`, the half-maximal activity concentration (AC50) was 17.4 µM (active). Same read-out and setting: under `CCCCCCCCCCCC[N+](C)(C)C` stands 25 µM (active).

The target in another test is rat Corticotropin Releasing Factor Receptor (CRF), Crhr1 (gene 58959) (UniProt P35353). Nature of the test: NVS_GPCR_rCRF: NovaScreen (NVS) G Protein-Coupled Receptor Assay for rat Corticotropin Releasing Factor Receptor (CRF) (AID 2283300). The gist of the method:
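Single-concentration (25 uM, duplicate) radioligand binding on rat cortical membrane preparations, counted by scintillation after 2 h. Activity scored as signal loss relative to DMSO negative control.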
As for `CCC(C)(C)C1CCC(O)CC1` (stereo not given), the molecule was called inactive. `O=c1[nH]sc2ccccc12`: the AC50 was 17 µM (active). With `O=C(O)c1cccc(C[C@@H]2COc3ccc(OCc4nc5cc(F)ccc5s4)cc3[C@@H]2O)c1`, the outcome was inactive. Same read-out and setting: under `C[C@]12CC[C@@H]3c4ccc(O)cc4CC[C@H]3[C@@H]1CCC2=O` stands “inactive”.

Another test addresses bovine Gamma-Aminobutyric Acid Type A Receptor BDZ, alpha 1 site (GABARa1), GABRA1 (gene 780973) (UniProt P08219). In words: NVS_LGIC_bGABARa1: NovaScreen (NVS) Ligand-Gated Ion Channel Assay for bovine Gamma-Aminobutyric Acid Type A Receptor BDZ, alpha 1 site (GABARa1) (AID 2283321). In short, it runs like this:
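Bovine cortex membrane preparation, benzodiazepine site on GABA-A alpha1; specific radioligand displacement read after 0.75 h by filtration and scintillation. Screen at 25 uM, then singleton titrations up to 50 uM; DMSO baseline.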
As for `NC(=Nc1ccccc1)Nc1ccccc1`, the AC50 is 21.8 µM (active). Take `CCn1nc(C)c2c1C(=O)NCC(c1ccc(O)cc1)=N2`: the outcome was inactive. Consider `Cc1cc(SC2=C(O)C[C@@](CCc3ccc(N)cc3)(C(C)C)OC2=O)c(C(C)(C)C)cc1CO`, for which the half-maximal activity concentration (AC50) is 22.6 µM (active).
